Experimental data from the supplement of paper PMC11150407.
The campaign covered roughly 3,000 compounds. About 45 (2%) showed an effect of 50% or more. For the sample, strong results were picked, then their nearest neighbours and some compounds at random.

Test system: MOLM1 and UCSD/AML1 (averaged)
Assay: cell viability relative to DMSO control (POC); higher = less growth inhibition
Settings: 1 µM; 72 h
Procedure: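 Primary viability screen in the 3q26 EVI1-high AML cell lines MOLM1 and UCSD/AML1, compounds at 1 uM for 72 h. ATP CellTiter-Glo read-out given as percent viable over DMSO control (POC), averaged over duplicates. This mapping covers the TimTec NDL-3000 natural derivative library, whose compounds are identified by TimTec catalogue codes (ST...).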

Compound	cell viability [%]
CCOC(=O)c1ccc2[nH]c(=O)c(Cc3ccccc3)c(O)c2c1	97.9
O=C(/C=C/c1ccc([N+](=O)[O-])cc1)NCc1ccc2c(c1)OCO2	97
COc1cc(C(=O)Nc2ccc(C(=O)NCc3ccccc3)cc2)cc(OC)c1OC	87
CCOC(=O)c1sc(NC(=O)/C=C/c2ccccc2)c(C(=O)OCC)c1C	96
CCCCc1ccc(NC(=O)c2cc(OC)c(OC)c(OC)c2)cc1	49.6
CCc1ccc2oc(=O)cc(CN3CCN(Cc4nc(-c5ccc(C)cc5)oc4C)CC3)c2c1	96.3
COc1ccc(-c2cc(=O)c3cc(O)ccc3o2)cc1	71.1
O=C(Cn1c(=O)cc(C(=O)N2CCCCC2)c2ccccc21)Nc1ccc(F)cc1	89.9
CCOC(=O)N1CCc2[nH]c3ccc(C)cc3c2C1	42.4
O=C(CCNc1n[nH]c(=O)[nH]c1=O)N/N=C/c1cccnc1	93
CCOC(=O)[C@H]1CCC(=O)N1	17.6
Cc1cc2oc(=O)cc(O)c2cc1C	95.7
Cc1ccc(C)c(-c2nc(CSc3nc4c(=O)[nH]cnc4n3C)c(C)o2)c1	103
CCOc1cc2c(cc1OCC)C(c1cccc(F)c1F)NCC2 (centres undefined)	86.1
COc1ccc(C(NS(=O)(=O)c2ccc(C)cc2)c2nccc3cc(OC)c(OC)cc23)cc1OC (centres undefined)	98.4
COc1cc(C(=O)Nc2ccc(CN3CCCC3)cc2)cc(OC)c1OC	87.4
COc1ccc(C(=O)CC2(O)C(=O)N(Cc3cccc4ccccc34)c3ccccc32)cc1OC (centres undefined)	97.5
CCOC(=O)c1c(CSCc2ccccc2)n(-c2ccccc2)c2cc(Br)c(OC)cc12	110
COc1cc(C(=O)NCC(C)NC(=O)c2cc(OC)c(OC)c(OC)c2)cc(OC)c1OC (centres undefined)	99.3
Cc1ccc(-n2c(SCc3ccccc3F)nc3c(=O)[nH]cnc32)cc1	95.2
COc1cc(OC)c(C(=O)/C=C/c2ccccc2)c(OC)c1	33
COc1ccc(/C=C/C(=O)O)cc1COc1ccccc1	101
COc1ccc(/C=C/C(=O)Oc2ccc(C(C)C)cc2)c(OC)c1	101
COc1ccc(/C=C2\Oc3ccc(Br)cc3C2=O)cc1	97.7
COc1cc(C2C(C#N)=C(N)Oc3n[nH]c(-c4ccccc4)c32)cc(OC)c1OC (centres undefined)	100

Compound	cell viability [%]
CC1CCc2nc(S[C@H]3CC(=O)[C@@H]4OC[C@H]3O4)nc(C(F)(F)F)c2C1 (some centres undefined)	39.9
CC(C)c1ccc(/C=C/C(=O)N2CCC3(O)CCCCC3C2c2ccc(F)cc2)cc1 (centres undefined)	77.9
Cc1ccc(OCCSc2ncnc3nc[nH]c23)cc1	92.7
Cc1ccccc1-c1cc(=O)c2cc(Br)ccc2o1	106
COc1ccc2c(c1)c(CC(=O)NCCSc1ccccc1)c(C)n2C(=O)c1ccc(Cl)cc1	98.5
CC1(C(=O)O)CCC2(C)CCC3(C)C(=CC(=O)C4C5(C)CCC(OC6OC(C(=O)O)C(O)C(O)C6OC6OC(C(=O)O)C(O)C(O)C6O)CC5CCC43C)C2C1.CC1(C(=O)O)CCC2(C)CCC3(C)C(=CC(=O)C4C5(C)CCC(OC6OC(C(=O)O)C(O)C(O)C6OC6OC(C(=O)O)C(O)C(O)C6O)CC5CCC43C)C2C1.CC1(C(=O)O)CCC2(C)CCC3(C)C(=CC(=O)C4C5(C)CCC(OC6OC(C(=O)O)C(O)C(O)C6OC6OC(C(=O)O)C(O)C(O)C6O)CC5CCC43C)C2C1.[Fe] (centres undefined)	91.5
O=C(O)CNC(=O)c1ccc(Cl)cc1	108
CCOc1ccc(/C=C2/Oc3ccc(C(=O)OC)cc3C2=O)cc1OCC	96.6
O=C(/C=C/c1cccc(NC(=O)c2ccc(Br)cc2)c1)c1cccc(NC(=O)c2ccc(Br)cc2)c1	1.83
COc1cc(OC)cc(C(=O)Nc2cc(OC)cc(S(=O)(=O)c3ccc(Cl)cc3)c2)c1	92.8
COc1cc(C(=O)/C=C2\C(=O)Nc3ccccc32)cc(OC)c1OC	21.6
O=c1[nH]c(=O)n(C2C[C@H](O)[C@@H](CO)O2)cc1I (some centres undefined)	89.8
Cn1c(SCc2ccc(Cl)cc2)nc2c(=O)[nH]cnc21	90
O=C(N/N=C/c1cc(N=Nc2cccc3ccccc23)ccc1O)c1ccc2c(c1)OCO2	64.5
N#CC1=C(N)Oc2[nH]c(=O)[nH]c(=O)c2C1c1ccccc1F (centres undefined)	94.3
CCc1ccc(C2C(C#N)=C(N)Oc3cc(O)ccc32)cc1 (centres undefined)	110
CCOC(=O)/C=C1\NC(C)(C)Cc2cc3c(cc21)OCCO3	89.5
COc1ccc(C2c3[nH]c4ccccc4c3CCN2C(=O)/C=C/c2ccc(OC)c(OC)c2)cc1 (centres undefined)	81.9
CCOC(=O)CC[C@@H](C)[C@H]1CC[C@H]2[C@@H]3CC[C@@H]4C[C@H](O)CC[C@]4(C)[C@H]3C[C@H](O)[C@]12C	86
O=[N+]([O-])C1=Cc2ccccc2OC1c1ccc2c(c1)OCO2 (centres undefined)	2.67
COc1cc(C(=O)CCNc2ccc(F)cc2)cc(OC)c1OC	78.3
Cc1ccc(N2C3=C(C(=O)CC(C)(C)C3)C(c3ccc(O)cc3)C3=C2CC(C)(C)CC3=O)cc1	89.8
O=C(/C=C/c1ccc(Cl)cc1Cl)c1ccc(Br)cc1	108
COc1cc(N(C(C)=O)C2OC(COC(C)=O)C(OC(C)=O)C(OC(C)=O)C2OC(C)=O)c(OC)c2c(C)cc(C)nc12 (centres undefined)	98.5
Cc1ncnc2nc[nH]c12	3.11

Compound	cell viability [%]
COc1cc(/C=C/C(=O)c2ccc(C(=O)/C=C/c3cc(OC)c(OC)c(OC)c3)cc2)cc(OC)c1OC	106
COc1cc(/C=N/NC(=O)CCC(=O)Nc2ccccc2C)cc(OC)c1OC	91.6
CCN(CC)c1ccc2[nH]c3c(C(N)=O)cc(=O)c(=O)c=3oc2c1	3.99
O=C(O)c1ccccc1-c1c2ccc(=O)c(Br)c-2oc2c(Br)c(O)ccc12	103
COCCN1C(=O)/C(=C\c2cc(OC)c(OC)c(OC)c2)C(C(=O)OC)=C1C	101
O=C(Nc1c(C(=O)Nc2ccccc2)c2ccccc2n(Cc2ccc(F)cc2)c1=O)c1ccccc1	94.1
COc1ccc(C(=O)c2sc(Nc3cccc(F)c3)nc2N)cc1OC	96.9
COc1cc(C(=O)N2c3ccccc3CC2C)cc(OC)c1OC (centres undefined)	91.9
O=C(O)/C=C/c1c(Cl)cccc1Cl	94.6
CNC(=O)c1ccccc1NC(=O)C(=O)c1c[nH]c2ccccc12	111
COc1cc(C(=O)NC(C(=O)O)C(C)C)cc(OC)c1OC (centres undefined)	103
O=C(Cn1c(=O)cc(C(=O)N2CCc3ccccc3C2)c2ccccc21)Nc1ccc(Cl)cc1	105
COc1ccc(/C=C2\CCc3ccccc3C2=O)cc1	94
COc1ccc(/C=C/C(=O)c2ccccc2)cc1COc1ccc(Cl)cc1	106
Cc1ccc(-c2cc(=O)c3ccccc3o2)cc1	92.3
CCC(O)/N=C/c1c(O)c(O)c(C(C)C)c2cc(C)c(-c3c(C)cc4c(C(C)C)c(O)c(O)c(/C=N/C(O)CC)c4c3O)c(O)c12 (centres undefined)	88.9
Cc1ccc2oc(-c3ccc(Cl)cc3)cc(=O)c2c1	85.9
CCOC(=O)CCc1ccc2c(c1)NC(=O)CC2	91.8
Cc1ccc(C)c(NC(=O)CN2CCN(Cc3cc(=O)oc4cc(C)ccc34)CC2)c1	98.3
N#CC1=C(N)Oc2cc(O)ccc2C1c1ccccc1 (centres undefined)	104
CC(=O)c1nc2ccccc2n1CC(=O)NCCOc1ccccc1	98.2
Cc1ccc(-n2c(SCc3cccc(Cl)c3)nc3c(=O)[nH]cnc32)cc1	114
O=C(O)/C=C/c1ccc([N+](=O)[O-])cc1	109
COc1ccc(-c2cc(-c3ccc4c(c3)OCO4)[nH]c(=O)c2C#N)cc1	97.1
O=c1cc(-c2ccccc2Cl)oc2c(Br)cc(Cl)cc12	112

Compound	cell viability [%]
Cn1c(=O)c2ccccc2n(CC(=O)N2CCc3ccccc3C2)c1=O	107
COc1ccc(Nc2nc(N)c(C(=O)c3ccc(OC)c(OC)c3)s2)cc1	15.4
CC(=O)OCC1OC(OC(C)=O)C(OC(C)=O)C(OC(C)=O)C1OC(C)=O (centres undefined)	109
O=C(/C=C/c1ccccc1)c1cc(O)ccc1O	93.7
CCOC(=O)c1c(C)n(-c2ccccc2)c2cc(Br)c(OC)cc12	110
Cc1ccc2c(CN3CCN(C(=O)OC(C)(C)C)CC3)cc(=O)oc2c1	14.9
C=C(C)C1CCC2(C)CCC3(C)C(CCC4C5(C)CCC(OC(C)=O)C(C)(C)C5CCC43C)C12 (centres undefined)	102
COc1cc(C(=O)Nc2ccccc2C(=O)Nc2ccccc2)cc(OC)c1OC	36
COc1ccc2c(=O)c(O)c(-c3ccccc3)oc2c1	62.7
Cc1ccc(NC(=O)CN2C(=O)S/C(=C/c3cc4c(cc3Cl)OCO4)C2=O)cc1	92
COc1cc(C(=O)Nc2ccc(C(=O)c3cccs3)cc2)cc(OC)c1OC	99.7
COc1cc(C(=O)Nc2ccccc2NC(=O)c2cc(OC)c(OC)c(OC)c2)cc(OC)c1OC	95.9
COc1ccc(C(=O)N2CCCc3cccc(OC)c32)cc1OC	90.1
CN(C)S(=O)(=O)Nc1ccc(S(=O)(=O)N2CCc3ccccc3C2)cc1	98.2
COc1ccc(C2c3[nH]c4ccccc4c3CCN2C(=O)/C=C/c2cc(OC)c(OC)c(OC)c2)cc1 (centres undefined)	32.6
O=c1cc(-c2ccccc2Br)oc2ccc(Cl)cc12	110
COc1cc(C(=O)N2CCCc3cccc(OCCNC(C)=O)c32)cc(OC)c1OC	98.7
CCOC(=O)c1c(CC(C#N)(c2ccccc2)c2ccccc2)n(C)c2cc(Br)c(OC)cc12	17.7
CCOc1ccc2oc(=O)cc(CN3CCNCC3)c2c1	90.2
O=C(O)c1ccc2[nH]c3c(c2c1)CCCC3	95.7
O=C(N/N=C/c1cc(N=Nc2cccc(C(F)(F)F)c2)ccc1O)c1ccc2c(c1)OCO2	21.3
O=C1CC(n2nnnc2-c2ccccc2Cl)C2COC1O2 (centres undefined)	64.4
Cc1ccc2oc(-c3ccccc3C)cc(=O)c2c1	21.6
COc1ccc2c(c1)c(CC(=O)NCc1ccccn1)c(C)n2C(=O)c1ccc(Cl)cc1	84.5
